# Data taken from PubChem BioAssay AID488834 (National Center for Advancing Translational Sciences (NCATS), 2010).
# Calls of active or inactive are those of the source. Calls follow the shape of the dose curve; as a rule, active = well fitted curve in the direction sought with a large enough effect; inactive = no such curve, though single readings can be large or run the other way.
# Biological target: Lysosomal alpha-glucosidase (Homo sapiens) (UniProt P10253)
# Assay: qHTS Assay for Inhibitors and Activators of N370S glucocerebrosidase as a Potential Chaperone Treatment of Gaucher Disease: Alpha-Glucosidase Counterscreen for Probe SAR
# Conditions: purified human alpha-glucosidase, 4-MU fluorogenic substrate
# From the text: NIH Chemical Genomics Center [NCGC] NIH Molecular Libraries Probe Production Centers Network [MLPCN] MLPCN Grant: MH086442-01 Assay Submitter (PI): Wei Zheng Glucocerebrosidase (GC) catalyzes the hydrolysis of beta-glucocerebroside to glucose and ceramide in lysosomes. Mutations in the glucocerebrosidase gene result in Gaucher disease, an autosomal recessive lysosomal storage disorder. Many of the mutations encountered in patients with Gaucher disease are missense alterations that may cause misfolding, decreased stability and/or mistrafficking of this lysosomal protein. […] These inhibitors include iminosugar analogs and three non-iminosugar inhibitors identified from a previous HTS of 62,000 compounds with the wild type recombinant enzyme. However, the enhancement of enzyme activity by the chaperone action of an enzyme inhibitor must be balanced against the direct inhibition of the enzyme. An enzyme activator could also function as a chaperone by binding to the enzyme and helping to correct its misfolding and mistrafficking. While activators for GC have not yet been identified, they may have better therapeutic potential than inhibitors. Therefore the discovery and development of chemical activators may provide a new strategy for the chaperone therapy. To characterize compound selectivity, selected hits from the primary screen were screened against purified alpha-glucosidase, a related sugar hydrolase. Alpha-glucosidase is responsible for hydrolysis of terminal, non-reducing 1,4-linked alpha-D-glucose residues with release of alpha-D-glucose.
# NCGC Assay Protocol Summary: This is a fluorogenic enzyme assay with 4-methylumbelliferyl-alpha-D-[…] as the substrate and human alpha-glucosidase as the enzyme preparation. Upon the hydrolysis of this fluorogenic substrate, the resulting product, 1. 4-methyllumbelliferone, can be excited at 365 nm and emits at 440 nm which can be detected by a standard fluorescence plate reader. Data were normalized to the controls for basal activity (without enzyme) and 100% activity (with enzyme). The AC50 values were determined from concentration-response data modeled with the standard Hill equation. Assay buffer: 50 mM citric acid (titrated with potassium phosphate to pH 5.0), 0.005% Tween-20, pH 5.0. (pH 5.0 is an optimal condition for this enzyme assay) 1536-well assay protocol for the human alpha-glucosidase: (1) Add 2 ul/well of enzyme (4 nM final) (2) Add 23 nL compounds in DMSO solution. The final titration was 0.7 nM to 77 uM. (3) Add 1 ul of substrate (400 uM final) (4) Incubate at room temperature for 20 min. (5) Add 2 ul stop solution (1M NaOH and 1M Glycine mixture, pH 10) (6) Detect the assay plate in a ViewLux plate reader (PerkinElmer) with Ex=365 nm and Em=440nm. Keywords: Alpha-glucosidase, Pompe Disease, pharmacological chaperone, chaperone therapy, high throughput screening, alpha-glucosidase inhibitor, MLSMR, MLSCN, NIH Roadmap, qHTS and NCGC
row,SMILES,max response
1,O=C(NC1CCCCC1)c1cnn2c1NC(=C1CC1)C=C2C(F)F,-3.85% (inactive)
2,O=C(Nc1ccccc1Sc1ccccc1)c1cnn2c1NC(=C1CC1)C=C2C(F)(F)F,-11.4% (inactive)
3,O=C(Nc1ccccc1Sc1ccccc1)c1cnn2c1NC(=C1CC1)C=C2C(F)F,-18.1% (inactive)
4,C#Cc1ccc(NC(=O)c2cnn3c(C)cc(C)nc23)cc1,-2.48% (inactive)
5,O=C(Nc1ccc2c(c1)CCC2)c1cnn2c1NC(=C1CC1)C=C2C(F)F,-4.43% (inactive)
6,C=C1C=C(C(F)F)n2ncc(C(=O)Nc3ccc(C(C)CC)cc3)c2N1 (stereo unspecified),-2.76% (inactive)
